In PubChem BioAssay (NCI) one finds growth data, which are given here for 38 compounds.

About 83,000 compounds went through this panel and 20% of them were active in at least one assay; those are over-represented in the sample as a whole.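 Results are percent growth after 48 hours of single-concentration exposure. 100 means growth as in untreated cells, lower positive values show inhibition; negative values down to -100 show cell death.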 A number with no mark means an inactive call. Calls of active or inactive are those of the source. How the source made its calls: active means growth percent below 10; inactive means the rest.

The assay relates to SK-OV-3 ovarian. In words: NCI-60 one-dose screen, 48 h (100 = growth as untreated, 0 = no growth, -100 = all killed). To be noted: 10 µM unless noted.
With `COc1ccc(-c2c(-c3ccc(OC)c(O)c3)cnc3ncnn23)cc1`, the growth was 110%.

`O=C(Nc1ccc(F)cc1F)c1cc(Br)ccc1O`: the growth is -21.8% (active).

`COc1ccc(-c2cc(=O)c3c(OC)c4ccoc4c(/C=C/C=O)c3o2)cc1`: the growth is 84%.

In the case of `Cc1nc(Nc2cn[nH]c2C(=O)Nc2ccc(CN3CCN(C)CC3)cc2)c2ccsc2n1`, the growth was 64.4%.

In the case of `O=[N+]([O-])c1cc2c(ccc3occc32)o1`, the growth was 14.7%.

Consider `CN1CCN(c2nc(Nc3ccc(O)cc3)nc3ccccc23)CC1`, for which the growth is 57.2%.

`Nc1ncnc(N)c1NC(=O)c1ccc(OCc2ccccc2)cc1`: the growth was 102%.

With `CSc1nc2c(c(=O)[nH]1)N=C1c3ccccc3C(=O)C1C(c1ccc(F)cc1)N2` (stereo not drawn), the growth was 79.4%.

As to `COc1ccc(-c2nc(-c3ccccn3)c(-c3ccccn3)n2CC(C)C)cc1OC1CCCC1`, the growth is 8.21% (active).

As for `O=C1NC(=S)NC(=O)C1=Cc1cn(Cc2cn(Cc3cccc4ccccc34)nn2)c2ccccc12`, the growth is 111%.

Consider `O=C(Nc1ccc(Br)cc1F)c1cc(Cl)ccc1O`, for which the growth is -7.14% (active).

Consider `CN1C(=O)N(C)C2Nn3c(s/c(=C4\C(=O)N(CCc5ccccc5)c5ccccc54)c3=O)=NC21` (stereo not drawn), for which the growth is 76.9%.

Regarding `CC(=O)c1ccc(Cc2ccc(C(C)=O)s2)s1`, the growth is 109%.

Turning to `O=c1oc2ccc(F)cc2c(=O)n1-c1ccc(F)cc1F`, the growth is -4.73% (active).

As for `O=C(Nc1ccc(-c2nc3cc4ccccc4cc3[nH]2)cc1)c1cccc(Br)c1`, the growth is 43.8%.

Take `CCOc1c(Br)cc(C2C(C(=O)OC)=CN(C)C=C2C(=O)OC)cc1OC`: the growth was 87.5%.

Take `COc1ccc(Cn2c(Br)c3c(c2-c2cc(OC)c(OC)c(OC)c2)CCc2sc(NC(=O)c4ccc(OC)cc4)nc2-3)cc1`: the growth was 108%.

`O=C1c2cc(Br)ccc2Oc2cc([N+](=O)[O-])ccc2N1c1ccc(I)cc1F`: the growth is 115%.

`COc1ccc(Nc2nc(N/N=C/c3ccc(O)cc3)nc(Nc3ccc([N+](=O)[O-])cc3)n2)cc1`: the growth is 112%.

On to `Nc1ccn(C2O[C@H](CO)[C@@H](O)[C@H]2O)c(=O)n1` (stereo partly drawn), for which the growth was 90.2%.

Take `CCN1C(=O)N(CC)C2C1NN=c1s/c(=C3\C(=O)N(C(C)C)c4ccccc43)c(=O)n12` (stereo not drawn): the growth is 29.7%.

On to `CC1(C)CC2(C)OC2C2(C1)N=NC(=Nc1ccccc1)O2` (stereo not drawn), for which the growth is 117%.

`COc1cc(C(C)n2cc(-c3ccccc3)nn2)ccc1OC1CCCC1` (stereo not drawn): the growth is 75.8%.

On to `COC(=O)C1=C(C)NC(C)=C(C(=O)OC)C(N2C(=O)CCC2=O)C1` (stereo not drawn), for which the growth is 104%.

As to `O=c1oc2ccc(Cl)cc2c(=O)n1-c1ccc(Cl)cc1F`, the growth is -2.36% (active).

For the compound `COc1ccc2sc(N(Cc3cccnc3)C(=O)c3ccc(C#N)cc3)nc2c1`, the growth is 106%.

As for `O=C(O)CCCN1C(=O)C2C3CCC(C3)C2C1=O` (stereo not drawn), the growth was 103%.

Consider `CN1C(=O)N(C)C2(c3ccccc3)OC(=S)NC12c1ccccc1` (stereo not drawn), for which the growth was 92%.

Take `Nc1nonc1-n1nncc1-c1cccnc1`: the growth was 104%.

Turning to `COc1cc(C(C)n2cc(-c3ccccc3)nn2)ccc1OC1CCCCC1` (stereo not drawn), the growth was 73.4%.

On to `Nc1ccc(-c2nn3c(CCC(=O)c4nc5ncccc5[nH]4)nnc3s2)c(O)c1`, for which the growth was 91.4%.

As for `O=NN(C(=O)NC1CCC(C(=O)O)CC1)C1CCC(C(=O)O)CC1` (stereo not drawn), the growth was 114%.

For the compound `COc1ccc(OC)c(/C=C/C(=O)c2c(C)nc3ccccc3c2/C=C/c2ccccc2)c1`, the growth was 91%.

In the case of `Cc1nc(Nc2ccccn2)sc1C(=O)/C=C/c1ccc(Cl)cc1`, the growth was 26.9%.

On to `O=C(Nc1ccc(-c2nc3ccc(NC(=O)c4ccc(Cl)cc4)cc3[nH]2)cc1)c1ccc(Cl)cc1`, for which the growth was 60.7%.

In the case of `O=C(COc1cc(O)c2c(=O)cc(-c3ccccc3)oc2c1)Nc1ccccc1C(F)(F)F`, the growth was 44.1%.

As for `COc1ccc(CCN2C(=O)CCSC2=S)cc1OC`, the growth was 105%.

Consider `COc1ccc(Cn2c(Br)c3c(c2Br)-c2nc(N)sc2CC3)cc1`, for which the growth was 24%.
